Assay results as given in PubChem BioAssay (NCATS).
Records with an inconclusive call do not appear. Activity calls are given as the source filed them. Calls come from the whole dose curve; as a rule, active = well fitted cell-killing curve with a large enough effect; inconclusive = small, poorly fitted or top-dose-only effect, or effect the other way; inactive = no such curve, though single readings can be large or run the other way.

Columns and labels:
[1] = Quantitative High-Throughput drug screen in 47 multiple myeloma cell lines against the NCATS MIPE library collection: MM1R_ATCC cell viability assay (AID 1918981); note: nearly all actives have a fitted effect of over 35% in size
Summary of the method: (§1)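 ATP-based CellTiter-Glo luminescence after 48 h drug exposure (37 °C, 5% CO2) of 500 myeloma cells per well. DMSO-only wells set 100% viability, media-only wells 0%; MIPE 4.0 library added by pin tool.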

[2] = Quantitative High-Throughput drug screen in 47 multiple myeloma cell lines against the NCATS MIPE library collection: OCIMY5_PLB cell viability assay (AID 1918988); note: potency is the fitted concentration of half-maximal effect; nearly all actives have a fitted effect of over 65% in size
Summary of the method: as §1

[3] = Quantitative High-Throughput drug screen in 47 multiple myeloma cell lines against the NCATS MIPE library collection: SKMM1_PLB cell viability assay (AID 1919863); conditions: SKMM1 myeloma viability, CellTiter-Glo ATP, 48 h; viability: hits give low values; note: nearly all actives have a fitted effect of over 35% in size; note: potency is the fitted concentration of half-maximal effect
Summary of the method: as §1

[4] = Quantitative High-Throughput drug screen in 47 multiple myeloma cell lines against the NCATS MIPE library collection: XG6_PLB cell viability assay (AID 1919865); note: nearly all actives have a fitted effect of over 40% in size; note: potency is the fitted concentration of half-maximal effect
Summary of the method: as §1

[5] = Quantitative High-Throughput drug screen in 47 multiple myeloma cell lines against the NCATS MIPE library collection: XG1_PLB cell viability assay (AID 1919866); note: nearly all actives have a fitted effect of over 35% in size; note: potency is the fitted concentration of half-maximal effect
Summary of the method: as §1

[6] = Quantitative High-Throughput drug screen in 47 multiple myeloma cell lines against the NCATS MIPE library collection: VP6_DJ cell viability assay (AID 1919867); note: nearly all actives have a fitted effect of over 40% in size; note: potency is the fitted concentration of half-maximal effect
Summary of the method: as §1

[7] = Quantitative High-Throughput drug screen in 47 multiple myeloma cell lines against the NCATS MIPE library collection: KMS11_JCRBsus cell viability assay (AID 1919873); note: nearly all actives have a fitted effect of over 50% in size; note: potency is the fitted concentration of half-maximal effect
Summary of the method: as §1

[8] = Quantitative High-Throughput drug screen in 47 multiple myeloma cell lines against the NCATS MIPE library collection: LP1_DSMZ cell viability assay (AID 1918982); note: nearly all actives have a fitted effect of over 35% in size; note: potency is the fitted concentration of half-maximal effect
Summary of the method: as §1

[9] = Quantitative High-Throughput drug screen in 47 multiple myeloma cell lines against the NCATS MIPE library collection: KMS28PE_JCRB cell viability assay (AID 1918983); note: nearly all actives have a fitted effect of over 35% in size; note: potency is the fitted concentration of half-maximal effect
Summary of the method: as §1

[10] = Quantitative High-Throughput drug screen in 47 multiple myeloma cell lines against the NCATS MIPE library collection: L363_DSMZ cell viability assay (AID 1918984); conditions: L363 myeloma viability, CellTiter-Glo ATP luminescence, 48 h; viability (% of control): at 45.8 µM (top of the series); note: nearly all actives have a fitted effect of over 40% in size; note: potency is the fitted concentration of half-maximal effect
Summary of the method: as §1

[11] = Quantitative High-Throughput drug screen in 47 multiple myeloma cell lines against the NCATS MIPE library collection: KMS34_JCRB cell viability assay (AID 1918985); note: nearly all actives have a fitted effect of over 40% in size; note: potency is the fitted concentration of half-maximal effect
Summary of the method: as §1

[12] = Quantitative High-Throughput drug screen in 47 multiple myeloma cell lines against the NCATS MIPE library collection: OCIMY7_PLB cell viability assay (AID 1918987); conditions: OCI-MY7 myeloma viability, CellTiter-Glo ATP, 48 h; viability (% of DMSO): at 45.8 µM (top of the series); note: nearly all actives have a fitted effect of over 65% in size; note: potency is the fitted concentration of half-maximal effect
Summary of the method: as §1

[13] = Quantitative High-Throughput drug screen in 47 multiple myeloma cell lines against the NCATS MIPE library collection: OPM1_PLB cell viability assay (AID 1918989); note: nearly all actives have a fitted effect of over 40% in size; note: potency is the fitted concentration of half-maximal effect
Summary of the method: as §1

[14] = Quantitative High-Throughput drug screen in 47 multiple myeloma cell lines against the NCATS MIPE library collection: U266_ATCC cell viability assay (AID 1919864); note: nearly all actives have a fitted effect of over 35% in size; note: potency is the fitted concentration of half-maximal effect
Summary of the method: as §1

[15] = Quantitative High-Throughput drug screen in 47 multiple myeloma cell lines against the NCATS MIPE library collection: RPMI8226_ATCC cell viability assay (AID 1919871); note: nearly all actives have a fitted effect of over 30% in size; note: potency is the fitted concentration of half-maximal effect
Summary of the method: as §1

[16] = Quantitative High-Throughput drug screen in 47 multiple myeloma cell lines against the NCATS MIPE library collection: UTMC2_PLB cell viability assay (AID 1919868); conditions: CellTiter-Glo ATP luminescence, 48 h; viability (% of DMSO control): at 45.8 µM (top of the series); note: nearly all actives have a fitted effect of over 55% in size; note: potency is the fitted concentration of half-maximal effect
Summary of the method: as §1

[17] = Quantitative High-Throughput drug screen in 47 multiple myeloma cell lines against the NCATS MIPE library collection: PE2_PLB cell viability assay (AID 1919869); note: nearly all actives have a fitted effect of over 35% in size; note: potency is the fitted concentration of half-maximal effect
Summary of the method: as §1

[18] = Quantitative High-Throughput drug screen in 47 multiple myeloma cell lines against the NCATS MIPE library collection: OPM2_DSMZ cell viability assay (AID 1919872); note: nearly all actives have a fitted effect of over 30% in size; note: potency is the fitted concentration of half-maximal effect
Summary of the method: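 Relative luminescence from CellTiter-Glo served as the viability signal, referenced to DMSO-treated (100%) and cell-free medium (0%) controls. Treatment lasted 48 hours at 37C with 500 cells per well.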

[19] = Quantitative High-Throughput drug screen in 47 multiple myeloma cell lines against the NCATS MIPE library collection: KMS28BM_JCRB cell viability assay (AID 1919874); note: nearly all actives have a fitted effect of over 35% in size; note: potency is the fitted concentration of half-maximal effect
Summary of the method: as §1

[20] = Quantitative High-Throughput drug screen in 47 multiple myeloma cell lines against the NCATS MIPE library collection: PCM6_Riken cell viability assay (AID 1919870); note: nearly all actives have a fitted effect of over 30% in size; note: potency is the fitted concentration of half-maximal effect
Summary of the method: as §1

CCNC(=O)Nc1ccc(Oc2ncnc(N)c2C=NOC)cc1Cl
active: Potency [2] 14.8 µM | Potency [3] 11.8 µM | Potency [4] 4.18 µM | Potency [5] 2.96 µM | Potency [6] 3.72 µM | Potency [7] 9.35 µM
inactive: Potency [1]

CN1C(=O)C[C@H](C(=O)N[C@@H](Cc2cnc[nH]2)C(=O)N2CCC[C@@H]2C(N)=O)NC1=O
inactive: Potency [8] | Potency [9] | Potency [10] | Potency [12] | Potency [14] | Potency [15]
active: Potency [11] 2.96 µM | Potency [13] 20.9 µM | Potency [4] 10.5 µM | Potency [5] 10.5 µM | Potency [6] 10.5 µM

O=C1Nc2ccc(I)cc2C1=Cc1cc(Br)c(O)c(Br)c1
active: Potency [2] 8.33 µM | Potency [13] 10.5 µM | Potency [3] 18.7 µM | Potency [5] 20.9 µM | Potency [16] 14.8 µM | Potency [17] 14.8 µM | Potency [7] 18.7 µM
inactive: Potency [1] | Potency [14] | Potency [15] | Potency [18] | Potency [19]

OCCn1cc(-c2ccc3c(c2)CCC3=NO)c(-c2ccncc2)n1
active: Potency [4] 13.2 µM | Potency [6] 16.6 µM | Potency [20] 20.9 µM
inactive: Potency [9] | Potency [11] | Potency [13] | Potency [15] | Potency [18]

CCCC1OC2C[C@@H]3[C@H]4CCC5=CC(=O)C=C[C@]5(C)[C@H]4C(O)C[C@]3(C)[C@]2(C(=O)CO)O1 (some centres undefined)
active: Potency [9] 20.9 µM | Potency [10] 0.0662 µM | Potency [2] 0.0372 µM | Potency [7] 0.0015 µM
inactive: Potency [4] | Potency [5] | Potency [6] | Potency [17]

O=C(Nc1ccccc1)Nc1ccc(-c2ccc(C(=O)[C@H]3CCC[C@H]3C(=O)O)cc2)cc1
inactive: Potency [8] | Potency [11] | Potency [13] | viability [3] 114% | Potency [6] | Potency [17] | Potency [18] | Potency [7] | Potency [19]
active: Potency [2] 20.9 µM | Potency [4] 4.69 µM | Potency [5] 2.96 µM

CC1CNc2c(cccc2S(=O)(=O)N[C@@H](CCCN=C(N)N)C(=O)N2CC[C@@H](C)C[C@@H]2C(=O)O)C1 (some centres undefined)
inactive: Potency [8] | Potency [11] | Potency [12] | Potency [14] | Potency [5] | Potency [6] | Potency [16] | Potency [17] | Potency [20] | Potency [15] | Potency [18] | Potency [7]
active: Potency [4] 5.9 µM

CC[C@H](C)n1cc(C)c2c(C(=O)NCc3c(C)cc(C)[nH]c3=O)cc(-c3ccc(N4CCNCC4)nc3)cc21
inactive: Potency [10]
active: Potency [8] 23.5 µM | Potency [2] 23.5 µM | Potency [14] 16.6 µM | Potency [5] 9.35 µM | Potency [6] 11.8 µM | Potency [17] 23.5 µM | Potency [15] 26.4 µM | Potency [7] 23.5 µM | Potency [19] 23.5 µM

COC(=O)N1CCN(Cc2cccc(NC(=O)Nc3ccc(C)nc3)c2F)CC1
active: Potency [8] 16.6 µM
inactive: Potency [11] | Potency [13] | Potency [4] | Potency [5] | Potency [15] | Potency [18]

CCOC(=O)c1c(CSc2ccccc2)n(C)c2cc(Br)c(O)c(CN(C)C)c12
active: Potency [9] 18.7 µM | Potency [10] 20.9 µM | Potency [11] 11.8 µM | Potency [2] 16.6 µM | Potency [13] 5.26 µM | Potency [3] 6.62 µM | Potency [4] 14.8 µM | Potency [20] 16.6 µM | Potency [15] 11.8 µM | Potency [7] 18.7 µM | Potency [19] 14.8 µM

Cc1ccccc1C(=O)c1ccc(Nc2ccc(Br)cc2N)cc1Cl
active: Potency [9] 14.8 µM | Potency [12] 11.8 µM | Potency [2] 10.5 µM | Potency [13] 16.6 µM | Potency [3] 16.6 µM | Potency [14] 11.8 µM | Potency [6] 16.6 µM | Potency [17] 18.7 µM | Potency [15] 11.8 µM | Potency [18] 23.5 µM | Potency [7] 18.7 µM

CCC[C@H](N[C@@H](C)C(=O)N1[C@@H]2CCCC[C@H]2C[C@H]1C(=O)O)C(=O)OCC
active: Potency [3] 18.7 µM | Potency [16] 1.32 µM | Potency [15] 9.35 µM
inactive: Potency [9] | Potency [11] | Potency [13] | Potency [20] | Potency [7] | Potency [19]

COc1cc(N2CCN(C)CC2)ccc1Nc1nc(N)c(C(=O)c2c(Cl)cccc2Cl)s1
inactive: Potency [15]
active: Potency [9] 14.8 µM | Potency [10] 20.9 µM | Potency [2] 18.7 µM | Potency [13] 20.9 µM | Potency [14] 18.7 µM | Potency [5] 23.5 µM | Potency [7] 18.7 µM

CN(C)N=Nc1nc[nH]c1C(N)=O
inactive: Potency [9] | Potency [11] | viability [3] 140% | Potency [14] | Potency [20] | Potency [15] | Potency [18] | Potency [7]
active: Potency [2] 20.9 µM | Potency [13] 4.18 µM | Potency [4] 5.26 µM | Potency [5] 2.64 µM

Cc1c(C(=O)Nc2ccc(N3C[C@@H](C)O[C@@H](C)C3)nc2)cccc1-c1ccc(OC(F)(F)F)cc1
active: Potency [9] 13.2 µM | Potency [12] 9.35 µM | Potency [2] 20.9 µM | Potency [14] 5.9 µM | Potency [15] 16.6 µM | Potency [18] 23.5 µM
inactive: Potency [17] | Potency [20] | Potency [7] | Potency [19]
